# Reference: ChEMBL document CHEMBL2218924, “A broad activity screen in support of a chemogenomic map for kinase signalling research and drug discovery” (Biochem J, 2013)
# Columns and labels:
# [1] = biological target: T1, Serine/threonine-protein kinase TAO3 (Homo sapiens) (UniProt Q9H2K8); details: at 1 µM
# T1 sequence (whole entry): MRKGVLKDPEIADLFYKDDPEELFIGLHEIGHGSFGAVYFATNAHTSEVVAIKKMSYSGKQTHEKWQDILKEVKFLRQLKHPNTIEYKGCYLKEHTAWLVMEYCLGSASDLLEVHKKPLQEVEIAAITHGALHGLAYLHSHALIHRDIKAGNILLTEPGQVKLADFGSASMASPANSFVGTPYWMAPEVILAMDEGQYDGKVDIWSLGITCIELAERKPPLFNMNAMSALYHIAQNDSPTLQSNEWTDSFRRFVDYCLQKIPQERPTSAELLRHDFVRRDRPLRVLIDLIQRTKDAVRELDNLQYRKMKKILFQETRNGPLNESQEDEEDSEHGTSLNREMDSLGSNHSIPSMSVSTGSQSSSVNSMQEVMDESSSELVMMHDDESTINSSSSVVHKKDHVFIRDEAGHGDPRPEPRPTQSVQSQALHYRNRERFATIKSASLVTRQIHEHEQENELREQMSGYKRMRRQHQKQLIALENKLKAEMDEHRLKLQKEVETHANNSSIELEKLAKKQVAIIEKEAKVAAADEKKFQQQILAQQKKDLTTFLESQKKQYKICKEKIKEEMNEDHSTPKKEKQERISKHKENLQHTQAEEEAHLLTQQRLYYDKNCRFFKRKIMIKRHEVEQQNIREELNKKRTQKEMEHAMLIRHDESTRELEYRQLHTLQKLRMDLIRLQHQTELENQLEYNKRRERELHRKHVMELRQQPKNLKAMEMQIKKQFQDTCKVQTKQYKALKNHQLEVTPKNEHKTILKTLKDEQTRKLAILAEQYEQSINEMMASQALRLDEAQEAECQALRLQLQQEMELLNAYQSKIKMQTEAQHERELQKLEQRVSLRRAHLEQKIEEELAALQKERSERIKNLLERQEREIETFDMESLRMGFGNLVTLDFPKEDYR
# [2] = biological target: T1, Serine/threonine-protein kinase TAO3 (Homo sapiens); details: at 10 µM
# [3] = biological target: T2, Serine/threonine-protein kinase TBK1 (Homo sapiens) (UniProt Q9UHD2); details: at 1 µM
# T2 sequence (whole entry): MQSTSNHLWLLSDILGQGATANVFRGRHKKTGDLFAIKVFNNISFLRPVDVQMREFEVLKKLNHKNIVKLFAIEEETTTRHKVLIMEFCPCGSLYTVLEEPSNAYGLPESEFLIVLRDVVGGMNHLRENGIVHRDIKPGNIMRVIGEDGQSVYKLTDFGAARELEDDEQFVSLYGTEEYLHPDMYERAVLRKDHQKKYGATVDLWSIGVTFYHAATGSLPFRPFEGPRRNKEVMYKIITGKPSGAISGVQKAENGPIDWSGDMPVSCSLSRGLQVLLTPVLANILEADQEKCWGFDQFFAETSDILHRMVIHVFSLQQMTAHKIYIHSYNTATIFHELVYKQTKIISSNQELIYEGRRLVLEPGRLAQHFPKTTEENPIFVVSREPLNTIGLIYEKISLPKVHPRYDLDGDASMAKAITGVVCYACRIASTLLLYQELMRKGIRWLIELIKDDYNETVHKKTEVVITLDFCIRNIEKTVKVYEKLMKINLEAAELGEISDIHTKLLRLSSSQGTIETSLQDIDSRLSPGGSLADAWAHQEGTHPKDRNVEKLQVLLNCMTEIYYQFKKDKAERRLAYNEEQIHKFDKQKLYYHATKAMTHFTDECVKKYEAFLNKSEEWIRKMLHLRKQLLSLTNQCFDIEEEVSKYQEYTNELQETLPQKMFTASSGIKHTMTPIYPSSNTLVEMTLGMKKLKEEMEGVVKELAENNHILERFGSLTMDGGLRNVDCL
# [4] = biological target: T2, Serine/threonine-protein kinase TBK1 (Homo sapiens); details: at 10 µM
# [5] = biological target: T3, TGF-beta receptor type-1 (Homo sapiens) (UniProt P36897); details: at 1 µM
# T3 sequence (whole entry): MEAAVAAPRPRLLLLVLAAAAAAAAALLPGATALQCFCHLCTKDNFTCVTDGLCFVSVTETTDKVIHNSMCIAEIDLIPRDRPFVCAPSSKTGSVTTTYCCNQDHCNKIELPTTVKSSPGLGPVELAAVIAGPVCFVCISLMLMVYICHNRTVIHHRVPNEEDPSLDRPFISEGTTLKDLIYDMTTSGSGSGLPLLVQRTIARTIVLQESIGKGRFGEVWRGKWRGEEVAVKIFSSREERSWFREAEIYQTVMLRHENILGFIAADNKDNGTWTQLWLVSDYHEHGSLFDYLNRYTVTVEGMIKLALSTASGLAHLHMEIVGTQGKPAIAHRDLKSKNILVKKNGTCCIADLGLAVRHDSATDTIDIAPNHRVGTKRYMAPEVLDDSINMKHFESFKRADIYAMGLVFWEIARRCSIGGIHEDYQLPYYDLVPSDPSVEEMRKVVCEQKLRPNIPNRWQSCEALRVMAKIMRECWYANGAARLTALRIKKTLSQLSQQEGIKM
# [6] = biological target: T3, TGF-beta receptor type-1 (Homo sapiens); details: at 10 µM
# [7] = biological target: T4, Inhibitor of nuclear factor kappa-B kinase subunit beta (Homo sapiens) (UniProt O14920); details: at 1 µM
# T4 sequence (whole entry): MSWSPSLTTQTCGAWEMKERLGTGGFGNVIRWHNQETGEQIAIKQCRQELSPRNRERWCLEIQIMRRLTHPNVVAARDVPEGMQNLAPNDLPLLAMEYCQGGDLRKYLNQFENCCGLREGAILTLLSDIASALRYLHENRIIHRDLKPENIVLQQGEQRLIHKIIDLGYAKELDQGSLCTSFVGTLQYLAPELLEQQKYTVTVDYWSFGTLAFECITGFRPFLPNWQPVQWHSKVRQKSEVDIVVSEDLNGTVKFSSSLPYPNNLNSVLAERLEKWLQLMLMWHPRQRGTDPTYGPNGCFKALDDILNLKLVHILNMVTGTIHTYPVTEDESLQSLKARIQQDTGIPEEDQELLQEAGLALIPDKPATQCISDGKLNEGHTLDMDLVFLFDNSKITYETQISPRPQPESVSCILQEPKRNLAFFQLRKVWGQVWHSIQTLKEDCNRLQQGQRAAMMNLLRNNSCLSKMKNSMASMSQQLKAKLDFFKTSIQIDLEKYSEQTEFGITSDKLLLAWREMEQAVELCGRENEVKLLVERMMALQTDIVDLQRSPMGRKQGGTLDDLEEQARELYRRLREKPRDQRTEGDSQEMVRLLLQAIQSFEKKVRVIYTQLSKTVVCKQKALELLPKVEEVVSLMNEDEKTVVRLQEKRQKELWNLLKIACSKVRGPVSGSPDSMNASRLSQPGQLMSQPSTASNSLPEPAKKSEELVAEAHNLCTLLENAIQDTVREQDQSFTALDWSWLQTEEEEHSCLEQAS
# [8] = biological target: T4, Inhibitor of nuclear factor kappa-B kinase subunit beta (Homo sapiens); details: at 10 µM
structure (smiles),measurement,setting,value
CC(=O)c1ccc(N2CCOCC2)cc1O,residual activity,[1],101%
same,residual activity,[2],91%
same,residual activity,[3],74%
same,residual activity,[4],70%
same,residual activity,[5],83%
same,residual activity,[6],90%
same,residual activity,[7],104%
same,residual activity,[8],102%
